Records with an inconclusive call do not appear. Calls of active or inactive are those of the source. Unless noted, the call rests on the fitted dose curve; in most records, active means well fitted curve in the direction sought with a large enough effect in the repeat runs; inconclusive means weak or mixed curves; inactive means no such curve, though single readings can be large; an effect the other way counts as inactive or inconclusive.

In assay [1] the target is Luciferin 4-monooxygenase (Photinus pyralis) (UniProt P08659). As to the kind of experiment: qHTS assay to identify small molecule inhibitors of firefly luciferase (AID 1224835). Further: series mostly up to about 120 µM; nearly all actives have a fitted effect of over 25% in size. In short, it runs like this:
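Quantitative HTS format; KM concentrations of both substrates. Purified P. pyralis FLuc activity quantified from luminescence images.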
A general note: In qHTS, concentration-response curves come from the screen itself.

The nature of assay [2]: qHTS assay to identify small molecule antagonists of the constitutive androstane receptor (CAR) signaling pathway - cell viability counter screen (AID 1224837). Further: series mostly up to about 92 µM; nearly all actives have a fitted effect of over 45% in size. In short, it runs like this: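 To flag cytotoxic false antagonists, HepG2 hCAR/CYP2B6-2.2kb cells were treated 23 hr with 15-concentration compound series and 50 nM CITCO at 37 C/5% CO2; CellTiter-Fluor fluorescence was the measured end point.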

In assay [3] the target is Nuclear receptor subfamily 1 group I member 3 (Homo sapiens) (UniProt Q14994). As to the kind of experiment: qHTS assay to identify small molecule antagonists of the constitutive androstane receptor (CAR) signaling pathway (AID 1224838).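 Further: HepG2 cells stably expressing hCAR with CYP2B6 luciferase reporter stimulated by CITCO; nearly all actives have a fitted effect of over 40% in size.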 In short, it runs like this:
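Human hepatoma HepG2 cells expressing hCAR and a CYP2B6 promoter (2.2 kb) luciferase construct; compound titration (15 points) with 50 nM CITCO final, 24 h at 37 C/5% CO2; luminescence via ONE-Glo after 30 min at room temperature.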

For assay [4] the target is unchanged. As to the kind of experiment: qHTS assay to identify small molecule agonists of the constitutive androstane receptor (CAR) signaling pathway (AID 1224839).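 Further: HepG2 cells stably carrying human CAR and a CYP2B6 luciferase reporter; series mostly up to about 92 µM; nearly all actives have a fitted effect of over 15% in size.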 The procedure, abridged:
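Luminescent ONE-Glo read-out after 24 hr, 37 C exposure of double-stable HepG2-CYP2B6-hCAR reporter cells to a 15-point compound series, in the presence of 0.75 uM PK11195 (final).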

The nature of assay [5]: qHTS assay to identify small molecule antagonists of the estrogen related receptor signaling pathway with the pleiotropic PPARgamma coactivator (PGC) from Tox21 10K library - cell viability counter screen (AID 1224840; active means well fitted cell-killing curve with a large enough effect in the repeat runs, not every such curve was filed as active; further: nearly all actives have a fitted effect of over 40% in size). In short, it runs like this:
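Seeded PGC/ERR cells (2,000/well, 6 h, 37 C/5% CO2) get compound by pin tool; 17.5 h incubation at 37 C; CellTiter-Fluor added, 30 min, fluorescence measured.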

The nature of assay [6]: qHTS assay to identify small molecule antagonists of the estrogen related receptor signaling pathway with the pleiotropic PPARgamma coactivator (PGC) from Tox21 10K library (AID 1224841; call rule not given here; further: potency means the concentration at half of the fitted maximal effect; actives are mostly falling curves and most rising ones were filed inactive; nearly all actives have a fitted effect of over 50% in size). In short, it runs like this:
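Test chemicals dissolved in DMSO were applied to pre-incubated (6 h) PGC/ERR cells at 2,000 cells/well for an 18 h, 37 C treatment; reporter luminescence was then read using One-Glo.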

Assay [7] is described as follows: qHTS assay to identify small molecule agonists of the estrogen related receptor signaling pathway with the pleiotropic PPARgamma coactivator (PGC) from Tox21 10K library (AID 1224842). Further: nearly all actives have a fitted effect of over 15% in size. The procedure, abridged: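 PGC/ERR reporter cells (NTP line) were seeded 2,000 per well, rested 6 h at 37 C/5% CO2, then pin-dosed with compounds in DMSO for 18 h at 37 C; luciferase read by One-Glo luminescence after 30 min at room temperature.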

In assay [8] the target is Thyrotropin receptor (Homo sapiens) (UniProt P16473). As to the kind of experiment: qHTS assay to identify small molecule agonists of the thyroid stimulating hormone receptor (TSHR) signaling pathway (AID 1224843; calls by dose curve; further: nearly all actives have a fitted effect of over 45% in size). In short, it runs like this:
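Compounds are titrated over 15 concentrations, in triplicate, onto TSHR-HEK293 cells seeded at 800/well. Plates sit 30 min at room temperature before cAMP-d2 and anti-cAMP cryptate are added; signal is read after a further hour.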

Assay [9] is described as follows: qHTS assay to identify small molecule agonists of the hypoxia (HIF-1) signaling pathway - cell viability counter screen (AID 1224844; calls by dose curve; further: nearly all actives have a fitted effect of over 50% in size). In short, it runs like this: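 HRE-bla ME-180; 0.5% dFBS; cpd 17 h, 37C, 5% CO2; CellTiter-Glo lum., 30 min RT, post-FRET read, same wells.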
Assay [10] in a line: qHTS assay to identify small molecule agonists of H2AX (AID 1224845; active means well fitted activation curve with a large enough effect in the signal ratio in the repeat runs, not every such curve was filed as active; the % refers to the signal ratio). The procedure, abridged:
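Wild-type CHO-K1 cells plated overnight, then exposed 3 hr at 37C to compounds at 15 concentrations (0.76% DMSO). Lysed, then HTRF anti-pH2AX(S139)-cryptate/anti-H2AX-d2 detection after 24 hr at room temperature; emissions 665 and 620 nm.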

The nature of assay [11]: qHTS assay to identify small molecule agonists of the hypoxia (HIF-1) signaling pathway (AID 1224846; active means well fitted activation curve with a large enough effect in the signal ratio in the repeat runs, not every such curve was filed as active; the % refers to the signal ratio). The procedure, abridged: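 Reporter induction in HRE-bla ME-180 cells is taken as agonism: cells sit 5 hrs after plating, receive compounds or DMSO only, incubate 17 hrs at 37C under 5% CO2, and are loaded with CCF4-AM for beta-lactamase FRET measurement.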
A short description of assay [12]: qHTS assay to identify small molecule agonists of the constitutive androstane receptor (CAR) signaling pathway - cell viability counter screen (AID 1224836). Further: series mostly up to about 92 µM; nearly all actives have a fitted effect of over 45% in size. The procedure, abridged:
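Cell viability multiplexed with the CAR agonist screen: CellTiter-Fluor fluorescence after 23 hr at 37 C. HepG2-CYP2B6-hCAR cells got compounds at 15 concentrations with PK11195 at 0.75 uM final.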

Luciferin 4-monooxygenase (Photinus pyralis), sequence (P08659 whole entry, looked up): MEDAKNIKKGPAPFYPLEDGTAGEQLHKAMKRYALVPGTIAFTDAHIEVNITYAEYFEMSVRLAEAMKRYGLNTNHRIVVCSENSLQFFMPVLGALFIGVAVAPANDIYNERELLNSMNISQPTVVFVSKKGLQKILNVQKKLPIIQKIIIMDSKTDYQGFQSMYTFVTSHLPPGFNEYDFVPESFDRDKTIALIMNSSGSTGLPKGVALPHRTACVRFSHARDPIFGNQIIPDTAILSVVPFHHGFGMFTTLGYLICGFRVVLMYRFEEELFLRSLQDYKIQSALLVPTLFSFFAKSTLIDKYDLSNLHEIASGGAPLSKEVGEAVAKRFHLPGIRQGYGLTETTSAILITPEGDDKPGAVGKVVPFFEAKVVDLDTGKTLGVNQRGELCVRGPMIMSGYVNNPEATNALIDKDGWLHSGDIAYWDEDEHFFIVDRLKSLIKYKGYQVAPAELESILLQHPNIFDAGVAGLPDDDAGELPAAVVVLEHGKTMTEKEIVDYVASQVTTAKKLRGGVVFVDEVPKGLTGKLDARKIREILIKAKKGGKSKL
Nuclear receptor subfamily 1 group I member 3 (Homo sapiens), sequence (Q14994 whole entry, looked up): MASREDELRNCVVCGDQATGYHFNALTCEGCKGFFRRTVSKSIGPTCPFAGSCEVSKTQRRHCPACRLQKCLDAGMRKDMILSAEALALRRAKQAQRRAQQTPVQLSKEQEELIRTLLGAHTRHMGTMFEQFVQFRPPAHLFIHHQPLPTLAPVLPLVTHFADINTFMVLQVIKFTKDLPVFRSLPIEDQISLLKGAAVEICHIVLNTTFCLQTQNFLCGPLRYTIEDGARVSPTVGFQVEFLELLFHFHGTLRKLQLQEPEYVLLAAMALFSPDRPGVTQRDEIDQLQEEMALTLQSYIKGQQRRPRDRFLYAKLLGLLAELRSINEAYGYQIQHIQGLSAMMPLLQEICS
Thyrotropin receptor (Homo sapiens), sequence (P16473 whole entry, looked up): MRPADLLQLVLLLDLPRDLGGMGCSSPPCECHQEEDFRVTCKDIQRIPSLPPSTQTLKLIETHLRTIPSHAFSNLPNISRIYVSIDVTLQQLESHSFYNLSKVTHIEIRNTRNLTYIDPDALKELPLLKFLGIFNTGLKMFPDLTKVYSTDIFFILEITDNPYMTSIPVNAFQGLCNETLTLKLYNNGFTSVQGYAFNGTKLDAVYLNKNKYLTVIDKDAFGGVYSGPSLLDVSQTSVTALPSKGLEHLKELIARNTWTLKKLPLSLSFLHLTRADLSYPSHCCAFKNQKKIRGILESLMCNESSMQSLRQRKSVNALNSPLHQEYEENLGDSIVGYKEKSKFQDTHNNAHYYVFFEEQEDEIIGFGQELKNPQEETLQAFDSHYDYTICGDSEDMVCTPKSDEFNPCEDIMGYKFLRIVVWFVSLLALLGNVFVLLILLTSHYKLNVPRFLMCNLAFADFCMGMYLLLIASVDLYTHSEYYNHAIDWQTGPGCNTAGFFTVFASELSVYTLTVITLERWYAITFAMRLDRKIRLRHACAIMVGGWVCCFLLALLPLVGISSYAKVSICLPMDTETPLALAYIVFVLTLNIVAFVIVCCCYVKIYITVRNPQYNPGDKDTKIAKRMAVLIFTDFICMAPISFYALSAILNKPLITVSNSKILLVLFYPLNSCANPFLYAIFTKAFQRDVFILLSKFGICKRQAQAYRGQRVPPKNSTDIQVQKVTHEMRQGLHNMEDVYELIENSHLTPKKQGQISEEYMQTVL

Consider `Nc1ccc(F)c([N+](=O)[O-])c1`, for which the Potency entry in assay [1], in [2], in assay [3], in assay [4], in [5] and in [7] was “inactive” throughout. Also, the Potency entry in assay [8], in assay [9], in assay [10] and in assay [11] was “inactive” each time. For the same molecule, the Potency in assay [6] is 30.6 µM (active).

For the molecule `CC1=CC[C@@H](C(C)(C)O)CC1`, the Potency result in assay [1], in [12], in assay [2], in [8], in assay [9] and in [10] was “inactive” in each case. In addition, in assay [11], the Potency result was “inactive”.
